Assay [1] can be described thus: qHTS assay to test for compound auto fluorescence at 535 nm (green) in HEK293 cells (AID 720680). Note: % is set by controls: 0 for no effect and ±100 for the full control effect. Background: qHTS replaces the single test concentration by a dilution series.
Assay [2] in a line: qHTS assay to test for compound auto fluorescence at 460 nm (blue) in HEK293 cell free culture (AID 720681). Note: % is set by controls: 0 for no effect and ±100 for the full control effect. A digest of the protocol:
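Blue fluorescence (Ex 405/Em 460 nm, triamterene-equivalent) was read immediately after pin transfer of compound or DMSO into medium (DMEM, 10% FBS) without cells.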

Assay [3] in a line: qHTS assay to test for compound auto fluorescence at 535 nm (green) in HEK293 cell free culture (AID 720682). Note: % is set by controls: 0 for no effect and ±100 for the full control effect. A digest of the protocol: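 Each library compound, or DMSO control, is added by pintool to medium alone, comprising DMEM and 10% FBS. Emission at 535 nm following 485 nm excitation is quantified against fluorescein.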
The nature of assay [4]: qHTS assay to test for compound auto fluorescence at 590 nm (red) in HEK293 cell free culture (AID 720683). Note: % is set by controls: 0 for no effect and ±100 for the full control effect. The method, boiled down: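 Red-channel autofluorescence of compounds in culture medium (DMEM, 10% FBS), no cells, measured at 540/590 nm. Rose Bengal sodium is the reference fluorophore for equivalence.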
Assay [5] in a line: qHTS assay to test for compound auto fluorescence at 590 nm (red) in HepG2 cell free culture (AID 720684). Note: % is set by controls: 0 for no effect and ±100 for the full control effect. A digest of the protocol:
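Cell-free; medium MEM + 10% FBS; compound or DMSO added by pintool; read Ex 540/Em 590 nm; Rose Bengal sodium as red reference fluorophore.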

Assay [6] is described as follows: qHTS assay to test for compound auto fluorescence at 460 nm (blue) in HepG2 cell free culture (AID 720685). Note: % is set by controls: 0 for no effect and ±100 for the full control effect. The method, boiled down: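 Cell-free plates of MEM plus 10% FBS received 23 nL compound or DMSO vehicle; blue-channel (405/460 nm) intensity scored against triamterene as reference fluorophore.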
The nature of assay [7]: qHTS assay to test for compound auto fluorescence at 535 nm (green) in HepG2 cell free culture (AID 720686). Note: % is set by controls: 0 for no effect and ±100 for the full control effect.
A short description of assay [8]: qHTS assay to test for compound auto fluorescence at 460 nm (blue) in HepG2 cells (AID 720687). Note: % is set by controls: 0 for no effect and ±100 for the full control effect. A digest of the protocol:
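Blue-channel autofluorescence (Ex/Em 405/460 nm, triamterene-equivalent) was measured after 1 hr compound exposure at 37 C, 5% CO2. Cells were HepG2, plated overnight at 37 C in MEM plus 10% FBS.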

Assay [9] deals with Glucocorticoid receptor (Homo sapiens) (UniProt P04150). Nature of the assay: qHTS assay to identify small molecule agonists of the glucocorticoid receptor (GR) signaling pathway (AID 720691; active = well fitted activation curve with a large enough effect in the signal ratio in the repeat runs, not every such curve was filed as active; the % refers to the signal ratio; note: % is set by controls: 0 for no effect and ±100 for the full control effect). The method, boiled down:
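Cells: GR-bla HeLa, endogenous GR with stably integrated GRE-beta-lactamase reporter. Treatment 18 h, 37 C, compounds delivered in DMSO. Detection via LiveBLAzer B/G FRET substrate, 2 h RT, fluorescence intensity.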

A short description of assay [10]: qHTS assay to identify small molecule antagonists of the glucocorticoid receptor (GR) signaling pathway - cell viability counter screen (AID 720693). Note: % is set by controls: 0 for no effect and ±100 for the full control effect; nearly all actives have a fitted effect of over 55% in size.
The nature of assay [11]: qHTS assay for identifying genotoxic compounds that show differential cytotoxicity against isogenic chicken DT40 cell lines with known DNA damage response pathways - wild type cell line (AID 743012). Note: nearly all actives have a fitted effect of over 60% in size. Note: potency is the fitted concentration of half-maximal effect. A digest of the protocol: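 Luminescent ATP viability signal (CellTiter-Glo, 30 min RT) recorded after wild type DT40 cells were incubated with compounds for 40 h at 37 C/5% CO2.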

The nature of assay [12]: qHTS assay for identifying genotoxic compounds that show differential cytotoxicity against isogenic chicken DT40 cell lines with known DNA damage response pathways - Rev3 mutant cell line (AID 743014). Note: nearly all actives have a fitted effect of over 55% in size. Note: potency is the fitted concentration of half-maximal effect.
A short description of assay [13]: qHTS assay for identifying genotoxic compounds that show differential cytotoxicity against isogenic chicken DT40 cell lines with known DNA damage response pathways - Rad54/Ku70 mutant cell line (AID 743015). Note: nearly all actives have a fitted effect of over 60% in size. Note: potency is the fitted concentration of half-maximal effect.
Assay [14] can be described thus: qHTS assay to identify small molecule antagonists of the androgen receptor (AR) signaling pathway - cell viability counter screen (AID 743033; note: % is set by controls: 0 for no effect and ±100 for the full control effect; nearly all actives have a fitted effect of over 45% in size).
Assay [15] can be described thus: qHTS assay to identify small molecule antagonists of the androgen receptor (AR) signaling pathway using the MDA cell line - cell viability counter screen (AID 743041; note: % is set by controls: 0 for no effect and ±100 for the full control effect; nearly all actives have a fitted effect of over 45% in size). A digest of the protocol: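 Viability read by CellTiter-Fluor fluorescence in the same wells as the antagonist screen, added after 15.5 h of a 16 h, 37C exposure. Human breast carcinoma MDA-kb2 AR-luc cells, compounds co-dosed with agonist R1881.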

Assay [16] deals with Glucocorticoid receptor (Homo sapiens) (UniProt P04150). As to the kind of experiment: qHTS assay to identify small molecule antagonists of the glucocorticoid receptor (GR) signaling pathway (AID 720692; active = well fitted inhibition curve with a large enough effect in the signal ratio in the repeat runs, not every such curve was filed as active; the % refers to the signal ratio; note: % is set by controls: 0 for no effect and ±100 for the full control effect). A digest of the protocol:
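Quantitative HTS in antagonist format: HeLa cells expressing endogenous GR and a stably integrated GRE-bla reporter, stimulated with 5 nM dexamethasone (final) alongside test compounds for 18 h.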

The target of assay [17] is Androgen receptor (Homo sapiens) (UniProt P10275). Nature of the assay: qHTS assay to identify small molecule antagonists of the androgen receptor (AR) signaling pathway (AID 743035; active = well fitted inhibition curve with a large enough effect in the signal ratio in the repeat runs, not every such curve was filed as active; the % refers to the signal ratio; note: potency is the fitted concentration of half-maximal effect). A digest of the protocol:
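Quantitative HTS of the Tox21 10K library used HEK293 AR-UAS-bla cells stimulated with R1881 alongside compound for 16 h at 37C, followed by beta-lactamase FRET detection (LiveBLAzer B/G, 2 h, RT).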

Assay [18] shares this target. Nature of the assay: qHTS assay to identify small molecule agonists of the androgen receptor (AR) signaling pathway using the MDA cell line (AID 743040; note: potency is the fitted concentration of half-maximal effect; nearly all actives have a fitted effect of over 20% in size). A digest of the protocol: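 Luciferase agonist assay: 16 h compound exposure at 37C without CO2 in MDA-kb2 AR-luc cells, whose MMTV promoter responds to both AR and GR. Luminescence measured after 30 min room-temperature incubation with ONE-Glo.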

The target is the same in assay [19]. Nature of the assay: qHTS assay to identify small molecule antagonists of the androgen receptor (AR) signaling pathway using the MDA cell line (AID 743042; note: % is set by controls: 0 for no effect and ±100 for the full control effect; nearly all actives have a fitted effect of over 55% in size). The method, boiled down: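 Antagonist mode: compounds plus R1881 agonist added to MDA-kb2 AR-luc cells, incubated 16 h at 37C. Luciferase reporter luminescence quantified, with multiplexed CellTiter-Fluor readout for cell viability.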

“And” between values parts separate entries of the source, which are not always exact repeats. Equal entries are not always repeated. Unmarked numbers belong to inactive results. Records with an inconclusive call do not appear. The source made the active and inactive calls. Unless noted, calls come from the whole dose curve; as a rule, active = well fitted curve in the direction sought with a large enough effect in the repeat runs; inconclusive = weak or mixed curves; inactive = no such curve, though single readings can be large; an effect the other way counts as inactive or inconclusive.

Sequence of Glucocorticoid receptor (Homo sapiens) (P04150 whole entry, looked up): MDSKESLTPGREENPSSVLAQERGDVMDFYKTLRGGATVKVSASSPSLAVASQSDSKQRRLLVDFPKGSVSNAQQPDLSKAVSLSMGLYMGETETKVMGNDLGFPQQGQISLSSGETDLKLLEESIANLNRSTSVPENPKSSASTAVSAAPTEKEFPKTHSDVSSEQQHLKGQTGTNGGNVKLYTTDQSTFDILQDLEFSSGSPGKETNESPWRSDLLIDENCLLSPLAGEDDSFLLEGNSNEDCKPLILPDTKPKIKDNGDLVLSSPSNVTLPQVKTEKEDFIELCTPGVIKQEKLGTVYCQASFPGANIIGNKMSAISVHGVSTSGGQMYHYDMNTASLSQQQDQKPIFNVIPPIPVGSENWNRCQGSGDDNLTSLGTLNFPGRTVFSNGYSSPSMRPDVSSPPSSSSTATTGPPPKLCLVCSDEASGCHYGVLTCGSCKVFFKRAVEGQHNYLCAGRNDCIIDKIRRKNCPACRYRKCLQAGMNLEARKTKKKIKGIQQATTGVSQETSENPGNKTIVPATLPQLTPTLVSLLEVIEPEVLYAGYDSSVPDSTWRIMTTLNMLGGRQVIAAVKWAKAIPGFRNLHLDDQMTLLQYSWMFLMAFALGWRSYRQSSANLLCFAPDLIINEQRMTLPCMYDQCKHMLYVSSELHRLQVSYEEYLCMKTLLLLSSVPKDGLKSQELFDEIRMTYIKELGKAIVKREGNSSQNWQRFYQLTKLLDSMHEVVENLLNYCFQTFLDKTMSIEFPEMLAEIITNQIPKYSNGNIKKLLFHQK
Sequence of Androgen receptor (Homo sapiens) (P10275 whole entry, looked up): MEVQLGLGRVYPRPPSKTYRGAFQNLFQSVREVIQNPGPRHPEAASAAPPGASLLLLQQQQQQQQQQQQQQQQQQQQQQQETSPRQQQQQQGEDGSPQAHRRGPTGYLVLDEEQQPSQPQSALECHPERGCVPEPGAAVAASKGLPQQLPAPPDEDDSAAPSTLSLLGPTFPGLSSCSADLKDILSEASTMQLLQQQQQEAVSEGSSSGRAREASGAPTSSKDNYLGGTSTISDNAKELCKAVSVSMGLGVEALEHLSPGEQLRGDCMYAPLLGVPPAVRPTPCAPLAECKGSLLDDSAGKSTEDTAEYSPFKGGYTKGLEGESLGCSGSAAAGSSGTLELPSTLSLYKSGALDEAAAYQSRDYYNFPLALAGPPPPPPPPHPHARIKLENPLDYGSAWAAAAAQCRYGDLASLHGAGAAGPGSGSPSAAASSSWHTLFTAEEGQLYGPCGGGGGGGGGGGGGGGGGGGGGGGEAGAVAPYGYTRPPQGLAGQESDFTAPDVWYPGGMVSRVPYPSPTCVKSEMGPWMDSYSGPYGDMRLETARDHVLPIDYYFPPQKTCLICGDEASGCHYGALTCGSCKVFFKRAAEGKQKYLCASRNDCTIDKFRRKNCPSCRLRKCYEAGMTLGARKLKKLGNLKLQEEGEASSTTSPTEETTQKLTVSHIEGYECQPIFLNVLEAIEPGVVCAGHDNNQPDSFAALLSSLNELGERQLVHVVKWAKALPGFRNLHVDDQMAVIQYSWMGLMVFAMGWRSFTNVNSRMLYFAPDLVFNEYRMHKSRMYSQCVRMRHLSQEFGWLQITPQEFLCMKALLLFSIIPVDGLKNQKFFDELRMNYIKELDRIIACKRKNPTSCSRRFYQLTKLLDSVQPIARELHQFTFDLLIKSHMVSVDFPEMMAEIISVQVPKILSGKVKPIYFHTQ

For the compound `CCN(CC)C(=O)[C@@H]1C=C2c3cccc4[nH]cc(c34)C[C@H]2N(C)C1`, the compound was classed as inactive in assay [1], in assay [2], in assay [3], in assay [4], in assay [5] and in assay [6]. The compound was called inactive in [7], in assay [8] and in [9]. Moreover, the Potency result in assay [10], in assay [14] and in assay [15] was “inactive” each time. In addition, the Potency in assay [11] is 8.98 µM (active) and 10.6 µM (active); in assay [12], 101 µM (active) and 23.7 µM (active); in assay [13], 31.9 µM (active) and 11.9 µM (active).

Consider `Nc1cc2c3c(c1)C(c1ccccc1)=N[C@@H](NC(=O)c1cccnc1)C(=O)N3CC2`, for which the result in assay [1], in assay [2], in [3], in [4], in assay [5] and in assay [6] was inactive. Besides, the call in [7], in [8] and in assay [9] was inactive. Besides, the Potency result in assay [10], in assay [11], in assay [12], in assay [13], in assay [14] and in assay [15] was “inactive” in each case.

Regarding `Nc1cc(Cl)ccc1O`, the result in [1], in [2], in assay [3], in assay [4], in [5] and in assay [6] was inactive. Besides, the compound was called inactive in assay [7], in [8] and in assay [9]. Besides, the Potency result in assay [10], in [14] and in assay [15] was “inactive” each time. Besides, the Potency in assay [11] is 14.9 µM (active); in assay [12], 14.9 µM (active); in [13] it was 9.37 µM (active).

As for `CC1(C)C(=O)NC(=O)NC1=O`, the compound was classed as inactive in [1], in assay [2], in assay [3], in assay [4], in [5] and in [6]. The result in assay [7], in assay [8] and in [9] was inactive. For the same compound, the Potency result in [16], in assay [10], in [12], in assay [13], in [14] and in [15] was “inactive” each time.

For the compound `C[C@@H]1CN(C2CCC(C#N)(c3ccc(F)cc3)CC2)CC[C@]1(C(=O)O)c1ccccc1` (some centres undefined), in assay [1], the fluorescence, % of fluorescein was 0.0038% [at 18.6 µM]. The fluorescence, % of fluorescent control in [2] was -0.0038% [at 18.6 µM]; in [4], 0.238% [at 18.6 µM]; in assay [6], -0.0833% [at 18.6 µM]; in assay [8] it was -0.0325% [at 18.6 µM]. Moreover, in assay [3], the activity change is -0.0185% [at 18.6 µM]. Moreover, the fluorescence, % of Rose Bengal in assay [5] is -0.17% [at 18.6 µM]. For the same compound, in [7], the fluorescence, % of fluorescein control was 0.0942% [at 18.6 µM]. Further, the call in assay [9] was inactive. Further, the Potency result in [10], in assay [11], in assay [12], in [13], in assay [14] and in assay [15] was “inactive” throughout.

On to `C#C[C@]1(O)C=C[C@H]2[C@@H]3CCC4=CC(=O)CC[C@@H]4[C@H]3CC[C@@]21CC`, for which the outcome in assay [1], in assay [2], in [3], in assay [4], in [5] and in [6] was inactive. Besides, the compound was called inactive in assay [7], in assay [8], in [9] and in assay [19]. In addition, the Potency result in assay [10], in [14] and in [15] was “inactive” in each case. Moreover, the Potency was 23.7 µM (active) in assay [11]; 26.6 µM (active) in [12]; 23.7 µM (active) in [13]; 190 nM (active) in [17]; 13.3 nM (active) in assay [18].

`O=P(O)(Oc1ccccc1)Oc1ccccc1`: the outcome in assay [1], in [2], in assay [3], in assay [4], in [5] and in assay [6] was inactive. Besides, the compound was classed as inactive in [7], in [8] and in assay [9]. Further, the Potency result in [10], in [11], in [12], in assay [13], in assay [14] and in assay [15] was “inactive” throughout.

On to `CCOP(=S)(OCC)SCSc1ccc(Cl)cc1`, for which the compound was classed as inactive in assay [1], in [2], in assay [3], in [4], in assay [5] and in [6]. Moreover, the call in assay [7], in assay [8] and in assay [9] was inactive. Further, the Potency entry in assay [16], in [10], in [13], in assay [14] and in [15] was “inactive” throughout.

As to `Cc1nc(N)nc(N)n1`, the call in [1], in [2], in [3], in [4], in assay [5] and in assay [6] was inactive. Besides, the result in assay [7], in assay [8], in [9] and in assay [19] was inactive. In addition, the Potency result in [10], in [11], in assay [12], in assay [13], in assay [14] and in [17] was “inactive” throughout. The Potency result in assay [15] was “inactive”.

The values above are taken from PubChem BioAssay (Tox21).
